According to PubChem BioAssay (NCI):
About 83,000 compounds went through this panel and 20% of them were active in at least one assay; those are over-represented in the sample as a whole.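 Negative percent growth values reflect cell death: -40 means 40% of the cells present at the start died, and -100 means all died.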 Unmarked numbers belong to inactive results. Activity calls are given as the source filed them. How the source made its calls: active means growth percent below 10; inactive means the rest.

Tests used:
Experiment in all cases: NCI-60 one-dose screen, 48 h (100 = growth as untreated, 0 = no growth, -100 = all killed)
Conditions in all cases: 10 µM unless noted
[1] = tested on: NCI-H23 lung
[2] = tested on: NCI-H226 lung
[3] = tested on: NCI-H322M lung
[4] = tested on: HOP-62 NSCLC
[5] = tested on: NCI-H460 lung
[6] = tested on: HOP-92 NSCLC
[7] = tested on: NCI-H522 lung
[8] = tested on: A549/ATCC NSCLC
[9] = tested on: 786-0 renal
[10] = tested on: COLO 205 colon
[11] = tested on: DU-145 prostate
[12] = tested on: K-562 leukemia
[13] = tested on: MALME-3M melanoma
[14] = tested on: MDA-MB-231 breast
[15] = tested on: RXF 393 renal
[16] = tested on: SF-268 CNS
[17] = tested on: SF-295 CNS
[18] = tested on: SF-539 CNS
[19] = tested on: UACC-257 melanoma
[20] = tested on: M14 melanoma

COc1cccc2nc(Nc3cccc(NC(=O)c4ccc(N5CCN(C)CC5)c(C(F)(F)F)c4)c3)ccc12
growth [1]: 62.6% | growth [2]: 43.2% | growth [3]: 42.6% | growth [4]: 18.2% | growth [5]: -9.94% (active) | growth [6]: 13% | growth [7]: -14.2% (active) | growth [8]: 25.3% | growth [9]: -57.8% (active) | growth [10]: -59.2% (active) | growth [11]: 29.4% | growth [12]: -49.1% (active) | growth [13]: -10.5% (active) | growth [14]: 29.5% | growth [15]: -2.23% (active) | growth [16]: 35.5% | growth [17]: -0.464% (active) | growth [18]: -27.9% (active) | growth [19]: -21.9% (active) | growth [20]: 10.1%

Cc1nc2ccc(Nc3nc(NCCN4CCOCC4)nc(Nc4ccc(F)cc4)n3)cc2n1Cc1ccccc1
growth [1]: 67% | growth [2]: 72.1% | growth [3]: 64.1% | growth [4]: 47.8% | growth [5]: 29.4% | growth [6]: 30.3% | growth [7]: 58.7% | growth [8]: 46.3% | growth [9]: 4.17% (active) | growth [10]: 1.19% (active) | growth [11]: 59.2% | growth [12]: 3.04% (active) | growth [13]: -41.7% (active) | growth [14]: 33.3% | growth [15]: 12% | growth [16]: 62.1% | growth [17]: -36.8% (active) | growth [18]: 29.8% | growth [19]: -65.3% (active) | growth [20]: -38.8% (active)

N#Cc1ccc(NC(=O)Nc2nc3ccc(OC(F)(F)F)cc3s2)cc1
growth [1]: -22.1% (active) | growth [2]: 12.7% | growth [3]: 4% (active) | growth [4]: 3.68% (active) | growth [5]: -3.29% (active) | growth [6]: -13.1% (active) | growth [7]: -33.5% (active) | growth [8]: 3.01% (active) | growth [9]: -12.6% (active) | growth [10]: -90.1% (active) | growth [11]: 23.1% | growth [12]: 1.23% (active) | growth [13]: -7.94% (active) | growth [14]: -18.4% (active) | growth [15]: 21.9% | growth [16]: 21.1% | growth [17]: -25.8% (active) | growth [18]: 7.97% (active) | growth [19]: -20.7% (active) | growth [20]: 5.97% (active)

Cc1nc2ccc(Nc3nc(N4CCOCC4)nc(N4CCN(C)CC4)n3)cc2n1Cc1ccccc1
growth [1]: 92% | growth [2]: 95.8% | growth [3]: 76.1% | growth [4]: 86.6% | growth [5]: 97.8% | growth [6]: 64.5% | growth [7]: 93.2% | growth [8]: 85.1% | growth [9]: 72.8% | growth [10]: 73.2% | growth [11]: 98.4% | growth [12]: 29.3% | growth [13]: 65.7% | growth [14]: 68.5% | growth [15]: 61.1% | growth [16]: 68.8% | growth [17]: 90.1% | growth [18]: 76.5% | growth [19]: 82.5% | growth [20]: 83.4%

COc1ccc(C2CC(c3cccc(Nc4ccnc5cc(Cl)ccc45)c3)=NN2c2ccc(Cl)cc2)cc1 (stereo not given)
growth [1]: 84.4% | growth [2]: 83.6% | growth [3]: 72.4% | growth [4]: 88.7% | growth [5]: 47.6% | growth [6]: 68.5% | growth [7]: 90.4% | growth [8]: 70.6% | growth [9]: 74.4% | growth [10]: 73.9% | growth [11]: 79.2% | growth [12]: 12.8% | growth [13]: 74.6% | growth [14]: 75.5% | growth [15]: 105% | growth [16]: 55.1% | growth [17]: 30.7% | growth [18]: -31.5% (active) | growth [19]: 70.7% | growth [20]: 28.3%

O=C1Cc2c([nH]c3ccc([N+](=O)[O-])cc23)-c2ccccc2N1
growth [1]: 2.05% (active) | growth [2]: 27.1% | growth [3]: 18.3% | growth [4]: 17.8% | growth [5]: 6.76% (active) | growth [6]: -17.1% (active) | growth [7]: 0.987% (active) | growth [8]: 18.5% | growth [9]: 7.56% (active) | growth [10]: -58.1% (active) | growth [11]: 4.56% (active) | growth [12]: 3.25% (active) | growth [13]: 8.75% (active) | growth [14]: 29.6% | growth [15]: 16% | growth [16]: 10.8% | growth [17]: 18.7% | growth [18]: -37% (active) | growth [19]: 17.3% | growth [20]: 16.8%

COc1ccc2[nH]cc(/C=C3\C(=O)Nc4ccccc43)c2c1
growth [1]: 42.3% | growth [2]: 62.1% | growth [3]: 37.8% | growth [4]: 28.8% | growth [5]: 26% | growth [6]: 31.3% | growth [7]: 17.5% | growth [8]: 26.5% | growth [9]: 53.8% | growth [10]: 40.6% | growth [11]: 47.1% | growth [12]: 3.31% (active) | growth [13]: 57.5% | growth [14]: 38.9% | growth [15]: 33.3% | growth [16]: 62.5% | growth [17]: 45.5% | growth [18]: 25.8% | growth [19]: 28.2% | growth [20]: 11%

COc1ccc([C@@H]2[C@@H](Cl)C(=O)N2c2cc(OC)c(OC)c(OC)c2)cc1C
growth [1]: 25.3% | growth [2]: 53.9% | growth [3]: 35.3% | growth [4]: 23.3% | growth [5]: 9.34% (active) | growth [6]: 76% | growth [7]: 10.2% | growth [8]: 23.6% | growth [9]: 7.98% (active) | growth [10]: -57% (active) | growth [11]: 12.9% | growth [12]: 9.59% (active) | growth [13]: 76% | growth [14]: 18.3% | growth [15]: 19.8% | growth [16]: 30.2% | growth [17]: 15.7% | growth [18]: 3.27% (active) | growth [19]: 80.7% | growth [20]: 11.7%
